The nature of assay [1]: Tanguay_ZF_120hpf_MORT_legacy: (Legacy) Oregon State University Tanguay Lab 120 Hour Post-fertilization zebrafish Assay for Mortality (AID 2283633).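 For AC50: fitted as increase in binary mortality versus DMSO negative control.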 The method, boiled down:
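Mortality endpoint from a multiplexed whole-embryo zebrafish screen. Dechorionated wild-type embryos received compound at 6 hpf and remained under static exposure at 28C until 120 hpf, with death noted as a present/absent call.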

A short description of assay [2]: Tanguay_ZF_120hpf_YSE_legacy: (Legacy) Oregon State University Tanguay Lab 120 Hour Post-fertilization zebrafish Assay for Yolk Sac Edema (AID 2283634).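 For AC50: actives raise the incidence of yolk sac edema above the DMSO baseline.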 The method, boiled down:
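Readout: presence or absence of yolk sac edema at 120 hpf, fitted upward against DMSO controls. Exposure ran statically from 6 hpf in dechorionated embryos kept at 28C.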

Assay [3] is described as follows: Tanguay_ZF_120hpf_EYE_legacy: (Legacy) Oregon State University Tanguay Lab 120 Hour Post-fertilization zebrafish Assay for Eye Malformation (AID 2283636).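 Note: binary presence or absence of eye malformation scored by brightfield in 120 hpf larvae.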 The method, boiled down: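 5D wild-type embryos, pronase-dechorionated at 4 hpf; static exposure 6–120 hpf, 28C, dark; DMSO 0.64% final; 5uM trimethyltin chloride positive control. Binary eye-defect scoring at 120 hpf; dead embryos not scored.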

Assay [4] in a line: Tanguay_ZF_120hpf_SNOU_legacy: (Legacy) Oregon State University Tanguay Lab 120 Hour Post-fertilization zebrafish Assay for Snout Malformation (AID 2283637). The method, boiled down:
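Binary brightfield scoring of snout malformation at 120 hpf. Dechorionated 5D wild-type embryos, one per well, static exposure from 6 hpf at 28C, sealed and dark; final DMSO 0.64% (vol/vol), DMSO as baseline; 5uM trimethyltin chloride positive control.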

The target in assay [5] is Cellular tumor antigen p53 (Homo sapiens) (UniProt P04637). The assay is described as follows: TOX21_p53_BLA_p3_ratio: Tox21 HCT-116 p53 Agonism Beta-lactamase Assay, Ratio, Phase 3 (AID 2283596). Put shortly: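 Cells were seeded at 4000/well, rested 5 h at 37C, then dosed with DMSO compound solutions (217-fold dilution) for 16 h. CCF4-AM substrate was loaded for 2 h at room temperature, and the 460/530 nm emission ratio was fitted for gain of signal versus DMSO.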
Cellular tumor antigen p53 (Homo sapiens), sequence (P04637 whole entry, looked up): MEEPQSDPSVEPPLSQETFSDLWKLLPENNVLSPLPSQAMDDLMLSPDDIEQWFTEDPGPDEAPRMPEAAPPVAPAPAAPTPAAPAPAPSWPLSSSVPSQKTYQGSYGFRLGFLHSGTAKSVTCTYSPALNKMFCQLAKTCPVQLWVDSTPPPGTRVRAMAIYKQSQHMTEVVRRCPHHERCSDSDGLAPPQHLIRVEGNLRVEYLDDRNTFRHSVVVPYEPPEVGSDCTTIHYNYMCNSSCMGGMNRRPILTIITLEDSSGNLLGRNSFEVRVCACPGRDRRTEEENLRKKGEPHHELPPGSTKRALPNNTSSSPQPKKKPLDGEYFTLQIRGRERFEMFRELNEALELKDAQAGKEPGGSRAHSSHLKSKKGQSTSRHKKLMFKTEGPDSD

Assay [6] has the same target. The assay is described as follows: TOX21_p53_BLA_p5_ratio: Tox21 HCT-116 p53 Agonism Beta-lactamase Assay, Ratio, Phase 5 (AID 2283599). The method, boiled down: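 HCT-116 p53-bla cells (4000/well) plated 5 h, dosed with compound (217-fold DMSO dilution) for 16 h at 37 C; CCF4-AM substrate 2 h at room temperature. Activity is the 460/530 nm emission ratio (405 nm excitation), fitted in gain-of-signal direction versus DMSO.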

Assay [7] can be described thus: TOX21_p53_BLA_p5_viability: Viability Assessment in the Tox21 HCT-116 p53 Agonism Beta-lactamase Assay, Phase 5 (AID 2283600). Put shortly:
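Viability is taken from cellular ATP content, measured by luciferase luminescence in the same wells after the beta-lactamase ratio read. Cells are seeded at 4000 per well and exposed to DMSO-dissolved compounds, diluted 217-fold, for 16 h.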

In assay [8] the target is Cellular tumor antigen p53 (Homo sapiens) (UniProt P04637). The assay is described as follows: TOX21_p53_BLA_p4_ratio: Tox21 HCT-116 p53 Agonism Beta-lactamase Assay, Ratio, Phase 4 (AID 2283601). Put shortly:
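HCT-116 p53 beta-lactamase reporter cells (4000/well) preincubated 5 h, then compound (217-fold dilution of DMSO stock) for 16 h at 37C. CCF4-AM substrate added 2 h at room temperature; 460/530 nm emission ratio fitted upward versus DMSO.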

Assay [9] in a line: Tanguay_ZF_120hpf_AXIS_legacy: (Legacy) Oregon State University Tanguay Lab 120 Hour Post-fertilization zebrafish Assay for Body Axis Malformation (AID 2283635). The method, boiled down:
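Static 6–120 hpf chemical exposure of dechorionated wild-type 5D zebrafish, one per well at 28C; morphology endpoint scored binary at 120 hpf relative to DMSO control.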

The nature of assay [10]: TOX21_p53_BLA_p4_viability: Viability Assessment in the Tox21 HCT-116 p53 Agonism Beta-lactamase Assay, Phase 4 (AID 2283597).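 Note: hits lower the luminescence signal meaning cytotoxicity.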 The method, boiled down:
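Viability is taken as cellular ATP: after 16 h compound exposure of HCT116 cells and a 2 h room-temperature CCF4-AM substrate step, CellTiter-Glo reagent is added and luminescence is measured 30 min later.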

Each structure is given as a SMILES string. Records with an inconclusive call do not appear. Activity calls are given as the source filed them. Rule for the calls: active = hit-call score of the fitted dose curve at least 0.9, where 1 is the maximum; inconclusive = response in the unintended direction; inactive = score below 0.9.

This is an account of results in PubChem BioAssay (EPA / NIEHS).

As for `C[C@]12CC[C@@H]3c4ccc(O)cc4CC[C@H]3[C@@H]1CCC2=O`, the outcome in assay [1], in [2], in assay [3] and in assay [4] was inactive.
In the case of `O=C1CCC(C2CCCCC2)CC1`, the result in [5], in assay [6], in assay [7], in assay [8], in [1] and in assay [2] was inactive. In addition, the compound was classed as inactive in [3] and in assay [4].
Regarding `O=c1[nH]sc2ccccc12`, the result in [5], in [6], in [7], in assay [8], in assay [1] and in [2] was inactive. Further, the outcome in assay [3] and in assay [4] was inactive.
Take `CC(C)(O)c1ccc(CNC(=O)c2cccnc2Oc2ccc3nonc3c2)cc1`: the outcome in assay [5], in assay [6], in assay [8], in assay [1], in assay [2] and in assay [3] was inactive. Besides, the call in assay [4] was inactive.
For `COc1cc(C(=O)NC2CCN(C)CC2)ccc1Nc1ncc2c(n1)N(C1CCCC1)CC(F)(F)C(=O)N2C`, the AC50 in [5] was 70.1 µM (active); in assay [6], 0.00396 µM (active); in assay [7], 68.8 µM (active); in assay [8], 0.00404 µM (active); in assay [1], 24.4 µM (active); in assay [3] it was 10.1 µM (active). For the same compound, in assay [4], the AC50 is 10.1 µM (active). Also, the result in assay [2] was inactive.
With `CN(C[C@@H](CC[N+]12CCC(C3CCCCC3)(CC1)CC2)c1ccc(Cl)c(Cl)c1)C(=O)c1cc(C(F)(F)F)cc(C(F)(F)F)c1`, the AC50 in [5] is 87 µM (active); in assay [6] it was 77.8 µM (active); in assay [7], 46.8 µM (active); in assay [8], 27.5 µM (active); in assay [1], 25.5 µM (active). Besides, the outcome in assay [2], in assay [3] and in assay [4] was inactive.
In the case of `O=c1ccc2ccccc2o1`, the result in [5], in assay [6], in assay [7], in [8], in [1] and in assay [2] was inactive. Moreover, the result in assay [9], in assay [3] and in [4] was inactive.
Consider `O=C1c2ccccc2C(=O)N1CCc1noc(-c2ccc(CN3CCCCCC3)s2)n1`, for which the outcome in [5], in assay [6], in assay [7], in assay [1], in [2] and in assay [9] was inactive. The compound was classed as inactive in assay [3] and in assay [4].
For the compound `COCC(C)OCC(C)OCC(C)O` (centres undefined), the compound was called inactive in [1], in [2], in assay [9], in [3] and in [4].
Consider `O=C(O)c1ccccc1-n1cc(C(=O)O)c(=O)c2cc(Nc3c(F)cc(F)cc3Cl)c(Cl)cc21`, for which the outcome in assay [8], in assay [1], in [2], in assay [3] and in [4] was inactive.
As to `CC[C@H](NC(=O)c1cc(F)ccc1NS(=O)(=O)c1cccc2cccnc12)c1ccccc1`, the outcome in assay [5], in [6], in assay [1], in [9] and in [4] was inactive. For the same compound, the half-maximal activity concentration (AC50) in assay [8] is 67.2 µM (active).
Regarding `COc1cccc([C@H](O)C2CCN(CCc3ccc(F)cc3)CC2)c1OC`, the compound was classed as inactive in [10], in assay [6], in assay [7], in [1] and in [3]. Besides, the AC50 was 44.9 µM (active) in assay [2] and 45.8 µM (active) in [4].
With `c1ccc2ccccc2c1`, the outcome in assay [5], in [6], in [7], in [8], in assay [1] and in assay [9] was inactive. In addition, the call in assay [4] was inactive.
Consider `O=c1c(-c2ccc(O)cc2)coc2cc(O)cc(O)c12`, for which the result in assay [5], in assay [6], in [7], in assay [8], in assay [2] and in assay [3] was inactive. Also, the outcome in [4] was inactive. For the same compound, the AC50 in [1] is 26.1 µM (active).
Take `CCCOC(=O)c1cc(O)c(O)c(O)c1`: the outcome in assay [5], in [6], in assay [7], in [8], in assay [1] and in assay [2] was inactive. The result in assay [3] and in [4] was inactive.
For the compound `CCCCCCCC[Si](OCC)(OCC)OCC`, the outcome in assay [5], in assay [6], in [8], in [1] and in [4] was inactive.
On to `Cc1oc2c(NC(=O)c3c(Cl)cccc3Cl)cccc2c1C(C)(C)O`, for which the result in [5], in assay [6], in assay [7], in assay [2], in assay [9] and in assay [3] was inactive. Also, the compound was classed as inactive in assay [4]. For the same compound, in assay [1], the concentration at half-maximal activity (AC50) is 26 µM (active).
As for `O=C(O)Cn1c(=O)n(Cc2ccc(Br)cc2F)c(=O)c2ccc(Cl)cc21`, the result in [6], in assay [7], in assay [8], in assay [1], in assay [2] and in assay [9] was inactive. The compound was classed as inactive in [3] and in assay [4].
As to `O=C1O[C@H]([C@@H](O)CO)C(O)=C1O`, the outcome in assay [5], in [6], in assay [7], in [8], in [1] and in [3] was inactive. In assay [4], the compound was called inactive.
In the case of `CCCCCCCCOC(=O)c1cc(O)c(O)c(O)c1`, the AC50 in assay [5] is 36.8 µM (active); in assay [6], 63.3 µM (active); in [7], 42.6 µM (active); in [8], 62.6 µM (active); in assay [1] it was 8.13 µM (active). Also, the result in assay [2], in [3] and in [4] was inactive.
With `CCCCOC(=O)CC(CC(=O)OCCCC)(OC(C)=O)C(=O)OCCCC`, the outcome in [5], in assay [7], in assay [8], in assay [1], in assay [2] and in assay [4] was inactive.
On to `O=C(OCCCCCCOC(=O)c1ccccc1)c1ccccc1`, for which the result in [6], in [8], in assay [1] and in assay [2] was inactive.
For the compound `Cc1ccc(C(C)C)cc1`, the result in assay [5], in assay [6], in assay [7], in [8], in assay [1] and in assay [2] was inactive. Further, the result in assay [4] was inactive.
